Compound activity as filed in PubChem BioAssay.
The sample as a whole holds a higher share of hits than the screen did.
HttQ103 aggreg: qHTS Multiplex Assay to Identify Dual Action Probes in a Cell Model of Huntington: Aggregate Formation (GFP) | 220,000 tested, 1.1% active | PC12 HttQ103-GFP aggregates, Acumen cytometry, 40 h | Potency, µM (titrated, usually from 46.1 µM), actives largely listed as inhibitors; note: nearly all actives have a fitted effect of over 60% in size
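Using laser scanning cytometry, GFP-positive aggregates were counted after lysis of PC12 cells induced with 100 nM tebufenozide to express HTT exon 1 Q103–GFP. Compounds were tested in titration.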
PNC assembly inh: High Content Assay for Compounds that inhibit the Assembly of the Perinucleolar Compartment. PC3M PTB-GFP, PNC prevalence imaging, 16 h; hits give low values. activity change (PNC), negative = inhibition, % at 10 µM. 140,000 tested, 3.1% active;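 active = readout at or below -70, meaning at least 70% loss of cells showing the perinucleolar compartment, a nuclear body marking cancer cells; inconclusive = readout between -30 and a set limit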
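Compounds are pinned in duplicate onto adhered PC3M cells stably expressing GFP-tagged PTB and incubated 16 h at 37 C. Cells are then fixed, nuclei stained with Hoechst, and PNC-positive cells counted.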
HTT ATP protect: qHTS Multiplex Assay to Identify Dual Action Probes in a Cell Model of Huntington: Cytoprotection (ATP) | PC12 HTT-Q103 induced, cytoprotection, ATP luminescence, 40 h | Potency, µM (series often up to 56.4 µM), most hits filed as activators | 230,000 tested, 0.14% active | AID 1471, 2008; note: nearly all actives have a fitted effect of over 45% in size
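Stable PC12 Q103-GFP cells in serum-supplemented, phenol red-free DMEM; induction by tebufenozide at 100 nM final; compound dose series; cell viability quantified luminescently from ATP.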
Each line names hits and unclear results; the compound was inactive in the other large screens. Unless noted, calls come from the whole dose curve; as a rule, active = well fitted curve in the direction sought with a large enough effect; inconclusive = small, poorly fitted or top-dose-only effect, or another doubt; inactive = no such curve, though single readings can be large; an effect the other way counts as inactive or inconclusive.

CC1CCN(C(=O)CSc2nnc(Cc3cccn3C)n2CCc2ccccc2)CC1	PNC assembly inh -95
C=CCNC(=O)C(C(=O)OCC)C1CCCCC1 (centres undefined)	none
Cc1cc(C)n(CC(O)COCc2ccccc2)n1 (centres undefined)	PNC assembly inh inconclusive
Cc1nc(-c2cccc(NS(C)(=O)=O)c2)cs1	HttQ103 aggreg inconclusive, PNC assembly inh inconclusive
CCN(CC)CCn1nc2c3c(cccc3c1=O)-c1ccccc1-2	HttQ103 aggreg 0.63µM (no result: PNC assembly inh)
Cc1nn(-c2ccccc2)c(N)c1N=Nc1ccc(Cl)cc1	HttQ103 aggreg 3.5µM, PNC assembly inh -93
CC(C)OC(=O)NCCOC(=O)Nc1cccc(Cl)c1	HttQ103 aggreg 11.2µM
O=C(Cc1ccccc1)Nc1scc(-c2ccccc2)c1C(=O)N1CCOCC1	none
CCOC(=O)/C(C#N)=C1/C=C(C)NC(c2ccccc2O)=N1	HttQ103 aggreg 11.2µM
Cc1ccc(NC(=S)NCCC(c2ccccc2)c2ccccc2)c(C)c1	HttQ103 aggreg 12.6µM, PNC assembly inh inconclusive
CCN1CCN(C(=O)c2ccccc2NS(=O)(=O)c2ccc(Cl)cc2)CC1	none (no result: PNC assembly inh)
Cc1ccc(S(=O)(=O)Cc2ccc(C(=O)N3CCN(c4ccccn4)CC3)o2)cc1	PNC assembly inh inconclusive
O=C(Cn1c(C(=O)NCC2CCCO2)cc2sccc21)c1ccccc1 (centres undefined)	none
Cc1ccc(O)c2ncccc12	HttQ103 aggreg inconclusive (no result: PNC assembly inh)
Cc1ccc(C(=O)Nc2cc(=O)n(C)c(=O)n2C)o1	none
O=C(C1CCN(S(=O)(=O)c2ccc(F)cc2)CC1)N1CC=C(c2ccccc2)CC1	none
CCOc1cc(OCC)cc(C(=O)Nc2cccnc2)c1	PNC assembly inh -91.3
CCCc1c(C)[nH]c2ccccc2c1=O	PNC assembly inh inconclusive
O=C(Nc1ccccc1)Nc1ccc2nnsc2c1	none (no result: PNC assembly inh)
O=C(Nc1ccc(SC(F)F)cc1)C12CCC(CC1)C2	PNC assembly inh -112.6
Cn1nc(CC(=O)NC2CCCCCCCCCCC2)c2ccccc2c1=O	none
CCC(C(=O)NC(C)CCc1ccco1)n1nc(C)n2c(cc3occc32)c1=O (centres undefined)	PNC assembly inh -100
Cc1ccc2ccc(C(Nc3ccccn3)c3ccccc3)c(O)c2n1 (centres undefined)	HttQ103 aggreg inconclusive, PNC assembly inh -81.6
Clc1ccc(NCc2nnc3n2CCCCC3)cc1	PNC assembly inh inconclusive
O=C(Nc1ccc(Cl)c(Cl)c1)OCc1cncs1	HttQ103 aggreg 11.2µM
Cc1cc(=O)[nH]c2n[nH]c(-c3ccccc3)c12	none
COc1cc(NC(=O)CN2CCN(Cc3ccc4c(c3)OCO4)CC2)cc(OC)c1	none
CC1(C)Cc2c(sc3ncn4c(=S)[nH]nc4c23)CO1	none (no result: PNC assembly inh)
CCn1c(COc2ccc(C)cc2)nnc1SCC(=O)Nc1ccc(S(N)(=O)=O)cc1	none
O=C(CSCc1c(Cl)cccc1Cl)Nc1ccc2c(c1)OCCO2	PNC assembly inh -83
COc1ccc(C(=O)/C(C#N)=N/Nc2ccccc2[N+](=O)[O-])cc1	HttQ103 aggreg inconclusive
Cc1ccccc1N=Nc1ccc(O)c2ncccc12	HttQ103 aggreg 2.5µM
CCCNC(=O)c1ccc2c(c1)C1C3CCC(C3)C1C(c1ccccc1)N2 (centres undefined)	HttQ103 aggreg inconclusive
Cc1c(NC(=O)CSc2nnc(C(C)Oc3ccc(Cl)cc3)n2-c2ccccc2)c(=O)n(-c2ccccc2)n1C (centres undefined)	none
CC(c1ccon1)N(C)Cc1cn(Cc2ccccc2)nc1-c1ccc2c(c1)OCO2 (centres undefined)	HttQ103 aggreg 14µM (no result: PNC assembly inh)
COC(=O)CCN(C(=O)c1ccc(N2CCCCC2)c([N+](=O)[O-])c1)c1ccccn1	none (no result: PNC assembly inh)
Cc1cc2cc(OCC(=O)O)ccc2n1C	PNC assembly inh -113
CC(=O)Nc1cn(-c2ccccc2)nc1-c1ccccc1	none (no result: PNC assembly inh)
CC1CC1c1ccc(/C=C(\C#N)C(=O)Nc2ccc(Cl)cc2)o1 (centres undefined)	PNC assembly inh -125
COc1ccc(OC)c(C2C=C(c3ccc(C)c(C)c3)Nc3nnnn32)c1 (centres undefined)	none
Brc1ccc(-c2nnc(-c3cccc(Br)c3)o2)cc1	none
CC(C)(C)c1ccc(CS(=O)(=O)CC2(O)CCN(C(=O)c3cccc(C(F)(F)F)c3)CC2)cc1	none
O=C(CN1CCOCC1)n1c2c(c3ccccc31)CCCC2	none (no result: PNC assembly inh)
CCOC(=O)N1CCN(S(=O)(=O)c2ccc(C)c([N+](=O)[O-])c2)CC1	none (no result: PNC assembly inh)
Nc1nc(NC(=O)c2ccccc2)nn1-c1ccccc1	none (no result: HTT ATP protect)
CCC1SC(N)=NC1=O (centres undefined)	PNC assembly inh -90, HTT ATP protect inconclusive
CN(c1ccccc1)S(=O)(=O)c1cccc(C(=O)OCC(=O)NCc2ccc3c(c2)OCO3)c1	none
CCCOc1ccc(C2(C(=O)O)CCCC2)cc1	PNC assembly inh inconclusive
Cc1cnc(C(=O)Nc2ccc(N3CCOCC3)cc2)cn1	PNC assembly inh -100.0
C=CCOC(=O)/C(=C/c1ccco1)NC(=O)/C=C/c1ccccc1	none
Cc1cc(/C=C(\C#N)C(=O)Nc2ccc(F)cc2)c(C)n1-c1ccc(N2CCOCC2)c([N+](=O)[O-])c1	none
O=C(CCCCCN1C(=O)c2cccc3cccc(c23)C1=O)NCCO	HttQ103 aggreg inconclusive (no result: PNC assembly inh)
CCOC(=O)c1c(C)oc2c1c(C(c1ccncc1)N1CCOCC1)c(O)c1ccccc12 (centres undefined)	none
Cn1nnnc1SCC(=O)Nc1ccccc1Cl	none
CCC(=O)N1CCc2cc(Br)cc(S(=O)(=O)NCc3ccco3)c21	PNC assembly inh inconclusive
Cc1ccc(C(C(=O)NCC2CCCO2)N(Cc2ccccc2)C(=O)c2ccc(-c3ccccc3)[nH]2)o1 (centres undefined)	HttQ103 aggreg 0.13µM (no result: HTT ATP protect)
Cn1c(=O)c2c(nc(OCCc3ccccc3)n2C)n(C)c1=O	none (no result: PNC assembly inh)
COc1cc(C(=S)N2CCCC2)cc(OC)c1OC	none (no result: PNC assembly inh)
O=C(CSc1nc(NS(=O)(=O)c2ccccc2)cc(=O)[nH]1)Nc1ccc(F)cc1	none
CCOc1ccc(N(CC(=O)Nc2ccccc2C)S(=O)(=O)c2c(C)noc2C)cc1	PNC assembly inh -88.2
COC(=O)c1ccccc1S(=O)(=O)N(Cc1cc2ccc(OC)cc2[nH]c1=O)CC1CCCO1 (centres undefined)	HttQ103 aggreg 3.55µM, PNC assembly inh -97.9
NC(=O)C(c1ccc(Cl)cc1)c1ccc(Sc2ccc(Cl)cc2)nn1 (centres undefined)	HttQ103 aggreg inconclusive, PNC assembly inh -93
CCN(CC(=O)Nc1ccccc1-c1ccccc1)Cc1nc2ccccc2c(=O)[nH]1	none (no result: PNC assembly inh, HTT ATP protect)
O=C(CCNS(=O)(=O)c1ccccc1F)NCc1ccc2c(c1)OCO2	none
O=C(OCc1nnc(-c2ccccc2)o1)c1cn(-c2ccccc2)nc1-c1ccccc1	none
Cn1c(N2CCOCC2)c(/C=N/OC(=O)c2ccc(F)cc2)c2ccccc21	HttQ103 aggreg inconclusive, PNC assembly inh -99
Oc1c(C(Nc2ccccn2)c2ccccn2)ccc2cccnc12 (centres undefined)	HttQ103 aggreg 2.82µM
Cc1ccccc1N(Cc1ccccc1F)S(C)(=O)=O	none
CCOc1ccc(NC(=O)C2CCC(CNc3c(N4CCC(C)CC4)c(=O)c3=O)CC2)cc1 (centres undefined)	none (no result: PNC assembly inh)
COc1ccccc1CNC(=O)C1CCN(Cc2nc(-c3ccc(Cl)cc3)oc2C)CC1	none (no result: HttQ103 aggreg, PNC assembly inh)
